The values below come from PubChem BioAssay (EPA / NIEHS).

The source made the active and inactive calls. How the source made its calls: active means hit-call score of the fitted dose curve at least 0.9, where 1 is the maximum; inactive means score below 0.9.

Conditions in all cases: mRNA level, 48 h; actives raise or lower the signal
Read-out in experiment [1]: Cytochrome P450 7A1 (Homo sapiens) (UniProt P22680)
The experiment can be described thus: LTEA_HepaRG_CYP7A1: Life Technologies and Expression Analysis (LTEA) Assay for Cytochrome P450 7A1 (CYP7A1) using HepaRG (AID 2283496). The method, boiled down: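 HepaRG, 48 h exposure, 8-pt half-log series from 100 uM, 0.5% DMSO vehicle, duplicates. Readout: TaqMan qRT-PCR mRNA vs three housekeeping genes; bidirectional curve fit against DMSO baseline.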

Read-out in experiment [2]: Glutathione S-Transferase (GSTA2), GSTA2 (gene 2939)
The experiment can be described thus: LTEA_HepaRG_GSTA2: Life Technologies and Expression Analysis (LTEA) Assay for Glutathione S-Transferase (GSTA2) using HepaRG (AID 2283497). The method, boiled down:
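GSTA2 transcript levels came from Fluidigm TaqMan qRT-PCR normalized to three housekeeping genes, fitted in both directions against DMSO. HepaRG cultures received chemicals for 48 h in serum-free induction medium (0.5% DMSO), 8 half-log concentrations up to 100 uM, duplicate.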

Read-out in experiment [3]: Glutamate-cysteine ligase catalytic (GCLC), GCLC (gene 2729)
Kind of experiment: LTEA_HepaRG_GCLC: Life Technologies and Expression Analysis (LTEA) Assay for Glutamate-cysteine ligase catalytic (GCLC) using HepaRG (AID 2283498). The method, boiled down: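 Expression by TaqMan qRT-PCR, normalized to three housekeeping genes (ACTB, GAPDH, POLR2A), with up- or down-regulation fitted against DMSO. HepaRG cells dosed in duplicate for 48 h with 8 half-log concentrations up to 100 uM, vehicle 0.5% DMSO.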

Read-out in experiment [4]: growth arrest and DNA damage 45 (GADD45G), GADD45G (gene 10912)
Kind of experiment: LTEA_HepaRG_GADD45G: Life Technologies and Expression Analysis (LTEA) Assay for growth arrest and DNA damage 45 (GADD45G) using HepaRG (AID 2283499). The method, boiled down:
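GADD45G transcript level by qRT-PCR (housekeeping-normalized: ACTB, GAPDH, POLR2A) after 48 h chemical treatment of a single HepaRG lot in serum-free induction medium; eight-point half-log series up to 100 uM in 0.5% DMSO, duplicates, up- or down-regulation scored.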

Read-out in experiment [5]: Glutamate-cysteine ligase regulatory (GCLM), GCLM (gene 2730)
Kind of experiment: LTEA_HepaRG_GCLM: Life Technologies and Expression Analysis (LTEA) Assay for Glutamate-cysteine ligase regulatory (GCLM) using HepaRG (AID 2283500). The essentials: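 GCLM expression quantified by qRT-PCR, normalized to three housekeeping genes, after 48 h chemical treatment of HepaRG cells in duplicate at 8 concentrations (top 100 uM, half-log steps, 0.5% DMSO). Changes fitted both directions against vehicle.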

Read-out in experiment [6]: Heat shock 70 kDa protein 1 (HSPA1A), gene 3303
The experiment can be described thus: LTEA_HepaRG_HSPA1A: Life Technologies and Expression Analysis (LTEA) Assay for Heat shock 70 kDa protein 1 (HSPA1A) using HepaRG (AID 2283502). The essentials:
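HSPA1A expression measured by qRT-PCR with ACTB/GAPDH/POLR2A normalization; curves fitted in both directions relative to DMSO vehicle. Exposure: 48 h in HepaRG cells, duplicate 8-point half-log series from 100 uM, 0.5% DMSO, serum-free induction medium.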

Read-out in experiment [7]: Hypoxia-inducible factor 1-alpha (Homo sapiens) (UniProt Q16665)
Kind of experiment: LTEA_HepaRG_HIF1A: Life Technologies and Expression Analysis (LTEA) Assay for Hypoxia-inducible factor 1 (HIF1A) Trancription factor using HepaRG (AID 2283503). The essentials:
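HIF1A transcript level read by qRT-PCR (ACTB, GAPDH, POLR2A normalization) after 48 h chemical exposure of HepaRG cultures. Eight half-log concentrations, top 100 uM, 0.5% DMSO vehicle, duplicates; bidirectional curve fit against DMSO baseline.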

Read-out in experiment [8]: 3-Hydroxy-3-Methylglutaryl-CoA Synthase 2 (HMGCS2), HMGCS2 (gene 3158)
Kind of experiment: LTEA_HepaRG_HMGCS2: Life Technologies and Expression Analysis (LTEA) Assay for 3-Hydroxy-3-Methylglutaryl-CoA Synthase 2 (HMGCS2) using HepaRG (AID 2283504). The method, boiled down: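 Readout is HMGCS2 transcript by qRT-PCR, housekeeping-normalised (ACTB/GAPDH/POLR2A) and fitted bidirectionally against 0.5% DMSO. Differentiated HepaRG cells received chemicals 48 h, duplicate wells, eight half-log concentrations topping at 100 uM.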

Read-out in the next experiment: HGF (gene 3082)
Kind of experiment: LTEA_HepaRG_HGF: Life Technologies and Expression Analysis (LTEA) Assay for Hepatocyte Growth Facto (HGF) using HepaRG (AID 2283505). The method, boiled down:
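HGF transcript was quantified by TaqMan qRT-PCR against three housekeeping genes after 48 h treatment of HepaRG cells. Exposure ran in duplicate over eight half-log steps topping at 100 uM in 0.5% DMSO vehicle.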

Read-out in experiment [9]: Insulin Like Growth Factor 1 (IGF1), IGF1 (gene 3479)
The experiment can be described thus: LTEA_HepaRG_IGF1: Life Technologies and Expression Analysis (LTEA) Assay for Insulin Like Growth Factor 1 (IGF1) using HepaRG (AID 2283506). The method, boiled down: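 Expression measured by TaqMan qRT-PCR on a Fluidigm array, with three housekeeping genes for normalisation, after 48 h treatment of HepaRG cells. Top concentration 100 uM with half-log steps, 0.5% DMSO vehicle, bidirectional fit.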

Read-out in experiment [10]: Intercellular Adhesion Molecule 1 (ICAM1), ICAM1 (gene 3383)
The experiment can be described thus: LTEA_HepaRG_ICAM1: Life Technologies and Expression Analysis (LTEA) Assay for Intercellular Adhesion Molecule 1 (ICAM1) using HepaRG (AID 2283507). The essentials: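 ICAM1 transcript levels measured by qRT-PCR, normalized to three housekeeping genes (ACTB, GAPDH, POLR2A), after 48 h chemical exposure of HepaRG cells. Duplicate eight-point half-log series from 100 uM in 0.5% DMSO; gain or loss fitted against vehicle.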

Read-out in experiment [11]: Insulin-like growth factor-binding protein 1 (IGFBP1), IGFBP1 (gene 3484)
The experiment can be described thus: LTEA_HepaRG_IGFBP1: Life Technologies and Expression Analysis (LTEA) Assay for Insulin-like growth factor-binding protein 1 (IGFBP1) using HepaRG (AID 2283508). The essentials: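 Read-out is qRT-PCR transcript level normalized to three housekeeping genes, fitted in both directions against 0.5% DMSO. Differentiated HepaRG cells received eight half-log concentrations (top 100 uM) in duplicate for 48 h in serum-free induction medium.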

Read-out in experiment [12]: Interleukin 6 (IL6), IL6 (gene 3569)
Kind of experiment: LTEA_HepaRG_IL6: Life Technologies and Expression Analysis (LTEA) Assay for Interleukin 6 (IL6) using HepaRG (AID 2283509). The essentials: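 Transcript levels, normalized to three housekeeping genes, were quantified by qRT-PCR after 48 h chemical treatment of HepaRG cells. Eight-point half-log series from 100 uM in 0.5% DMSO, duplicates. Fitted both directions against DMSO baseline.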

Read-out in experiment [13]: Interleukin 6 Receptor (IL6R), IL6R (gene 3570)
Kind of experiment: LTEA_HepaRG_IL6R: Life Technologies and Expression Analysis (LTEA) Assay for Interleukin 6 Receptor (IL6R) using HepaRG (AID 2283510). The essentials: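 IL6R transcript level by qRT-PCR after 48 h chemical exposure (8-point, half-log, max 100 uM, 0.5% DMSO vehicle) of HepaRG cells in serum-free induction medium. Normalized to three housekeeping genes; curves fitted in both directions relative to DMSO.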

Read-out in experiment [14]: Potassium channel subfamily K member 1 (KCNK1), KCNK1 (gene 3775)
Kind of experiment: LTEA_HepaRG_KCNK1: Life Technologies and Expression Analysis (LTEA) Assay for Potassium channel subfamily K member 1 (KCNK1) using HepaRG (AID 2283511). The method, boiled down: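 KCNK1 transcript measured by TaqMan qRT-PCR against three housekeeping genes, after HepaRG cells were treated 48 h with eight half-log concentrations (top 100 uM, 0.5% DMSO). Curves fitted bidirectionally relative to vehicle.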

Read-out in experiment [15]: Keratin 19 (KRT19), KRT19 (gene 3880)
Kind of experiment: LTEA_HepaRG_KRT19: Life Technologies and Expression Analysis (LTEA) Assay for Keratin 19 (KRT19) using HepaRG (AID 2283512). The method, boiled down:
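KRT19 transcript measured by TaqMan qRT-PCR, referenced to three housekeeping genes, after HepaRG cells received test chemicals for 48 h. Eight half-log concentrations, top 100 uM, 0.5% DMSO vehicle; increases and decreases both fitted.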

Read-out in experiment [16]: JUN Transcription Factor, JUN (gene 3725)
The experiment can be described thus: LTEA_HepaRG_JUN: Life Technologies and Expression Analysis (LTEA) Assay for JUN Transcription Factor using HepaRG (AID 2283513). The method, boiled down: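 mRNA measured by TaqMan qRT-PCR after 48 h chemical exposure of HepaRG cultures; normalization to three housekeeping genes. Duplicate eight-point half-log curves from 100 uM in 0.5% DMSO; gain or loss fitted against DMSO baseline.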

Read-out in experiment [17]: Lipase C (LIPC), LIPC (gene 3990)
Kind of experiment: LTEA_HepaRG_LIPC: Life Technologies and Expression Analysis (LTEA) Assay for Lipase C (LIPC) using HepaRG (AID 2283514). The essentials:
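LIPC expression was quantified by qRT-PCR against three housekeeping genes (ACTB, GAPDH, POLR2A). Differentiated human HepaRG cells received eight half-log doses (top 100 uM, 0.5% DMSO) in duplicate for 48 h; fitting bidirectional relative to DMSO.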

Read-out in experiment [18]: Lipoprotein lipase (LPL), LPL (gene 4023)
Kind of experiment: LTEA_HepaRG_LPL: Life Technologies and Expression Analysis (LTEA) Assay for Lipoprotein lipase (LPL) using HepaRG (AID 2283515). The essentials: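 LPL transcript levels quantified by TaqMan qRT-PCR against three housekeeping genes after 48 h chemical treatment of HepaRG cells. Eight-point half-log series from 100 uM in 0.5% DMSO, tested in duplicate; bidirectional fitting versus vehicle.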

Read-out in experiment [19]: Glutathione S-transferase M3 (GSTM3), GSTM3 (gene 2947)
The experiment can be described thus: LTEA_HepaRG_GSTM3: Life Technologies and Expression Analysis (LTEA) Assay for Glutathione S-transferase M3 (GSTM3) using HepaRG (AID 2283501). The essentials: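 GSTM3 transcript levels came from Fluidigm TaqMan qRT-PCR normalized to three housekeeping genes, fitted in both directions against DMSO. HepaRG cultures received chemicals for 48 h in serum-free induction medium (0.5% DMSO), 8 half-log concentrations up to 100 uM, duplicate.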

Usually AC50 stands for the concentration at which the activity in the assay is half-maximal.

Chain of Hypoxia-inducible factor 1-alpha (Homo sapiens) (Q16665 whole entry, looked up): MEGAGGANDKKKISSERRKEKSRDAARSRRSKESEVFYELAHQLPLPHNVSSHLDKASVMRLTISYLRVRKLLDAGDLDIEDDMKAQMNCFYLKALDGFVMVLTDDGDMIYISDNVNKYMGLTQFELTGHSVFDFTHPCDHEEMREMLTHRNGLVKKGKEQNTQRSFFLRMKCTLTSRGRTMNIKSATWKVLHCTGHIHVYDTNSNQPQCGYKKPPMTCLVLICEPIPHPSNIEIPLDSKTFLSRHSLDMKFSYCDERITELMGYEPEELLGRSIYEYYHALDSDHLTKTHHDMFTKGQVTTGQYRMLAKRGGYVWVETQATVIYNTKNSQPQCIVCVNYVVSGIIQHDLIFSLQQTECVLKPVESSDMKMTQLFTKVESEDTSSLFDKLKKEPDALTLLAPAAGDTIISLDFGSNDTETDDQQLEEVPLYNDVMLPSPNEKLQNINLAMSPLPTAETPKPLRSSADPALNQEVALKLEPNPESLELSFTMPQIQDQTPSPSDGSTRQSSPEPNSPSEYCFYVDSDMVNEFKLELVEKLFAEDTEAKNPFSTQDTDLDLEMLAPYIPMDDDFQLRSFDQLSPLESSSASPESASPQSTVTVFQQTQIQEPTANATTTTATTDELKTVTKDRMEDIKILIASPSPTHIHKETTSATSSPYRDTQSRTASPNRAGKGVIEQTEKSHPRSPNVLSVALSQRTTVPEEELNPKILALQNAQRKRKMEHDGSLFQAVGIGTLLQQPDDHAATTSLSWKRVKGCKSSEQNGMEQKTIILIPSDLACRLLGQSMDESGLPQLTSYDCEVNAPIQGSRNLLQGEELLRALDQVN

For `CC(C)CC(C)O` (stereo not given), the outcome in [1], in [2], in experiment [3], in experiment [4], in experiment [5] and in experiment [6] was inactive. Moreover, the call (in [7]; in experiment [8]; in the experiment with HGF (gene 3082); in experiment [9]; in experiment [10]; in [11]) was inactive. Further, the call in [12], in [13], in experiment [14], in experiment [15], in experiment [16] and in [17] was inactive. In addition, the outcome in experiment [18] was inactive.
Take `CCCCCCCCCCCCCCCCOS(=O)(=O)O`: the AC50 was 45.2 µM (active) in experiment [1], 43.5 µM (active) in experiment [2] and 44.2 µM (active) in experiment [9]. The result in experiment [3], in [4], in experiment [5], in experiment [6], in experiment [7] and in experiment [8] was inactive. The molecule was called inactive (in the experiment with HGF (gene 3082); in [10]; in experiment [11]; in experiment [12]; in experiment [13]; in [14]). In addition, the outcome in experiment [15], in [16], in [17] and in [18] was inactive.
As to `COS(C)(=O)=O`, the result in [1], in experiment [2], in [3], in [4], in experiment [5] and in experiment [19] was inactive. Further, the call (in experiment [6]; in [7]; in [8]; with HGF (gene 3082); in experiment [9]; in experiment [10]) was inactive. In addition, the molecule was called inactive in experiment [11], in experiment [13], in experiment [14], in experiment [15], in experiment [16] and in experiment [17]. For the same molecule, in experiment [18], the result was inactive.
For the molecule `NC(=O)N(O)[C@@H]1COc2cc(OCc3ccccc3)ccc21`, the outcome in experiment [1], in experiment [2], in experiment [3], in experiment [4], in [5] and in experiment [19] was inactive. The molecule was called inactive (in experiment [6]; in experiment [7]; in experiment [8]; with HGF (gene 3082); in [9]; in experiment [10]). Further, the molecule was classed as inactive in experiment [11], in experiment [13], in [14], in [15], in experiment [16] and in [17]. Further, the molecule was classed as inactive in experiment [18].
As for `OCc1ccccc1`, the call in experiment [1], in experiment [2], in experiment [3], in experiment [4], in experiment [5] and in experiment [19] was inactive. Moreover, the outcome (in experiment [6]; in [7]; in experiment [8]; in the experiment with HGF (gene 3082); in [9]; in [10]) was inactive. Besides, the call in [11], in experiment [12], in experiment [13], in experiment [14], in experiment [15] and in experiment [16] was inactive. The call in experiment [17] and in experiment [18] was inactive.
In the case of `CCCCC(CC)C(=O)OCCOCCOCCOC(=O)C(CC)CCCC` (stereo not given), the molecule was classed as inactive in experiment [1], in experiment [2], in experiment [4], in experiment [5], in experiment [19] and in [6]. For the same molecule, the call (in [7]; in [8]; with HGF (gene 3082); in [9]; in experiment [10]; in [11]) was inactive. The molecule was classed as inactive in [12], in experiment [13], in [14], in [15], in experiment [16] and in experiment [17]. For the same molecule, the call in [18] was inactive.
